Screening results: PubChem, several laboratories
In the library only some 3.5% were active in any assay of this set; here they are far more common.
Vc quorum ag – induces V. cholerae light production without autoinducers. AID 588436. activation, % at 18.7 µM. V. cholerae BH1578 lux reporter, luminescence, 6 h. actives 0.16% (n = 350,000); in the data active = activation mostly above about 9.7%, no sharp cut-off; inconclusive = no clear call, values can overlap the other calls; inactive = mostly below about 3.7%
Autofluor counter – counter-screen for toxin protease inhibitors: compound fluorescence | compound autofluorescence counterscreen, microsphere flow cytometry; stronger effect = higher value | fluorescence intensity (test concentration not listed) | actives 3.1% (n = 360,000) | AID 624483; in the data active = fluorescence intensity above about 16000; inconclusive = no clear call, values can overlap the other calls
BoNT F protease – inhibitors of Botulinum neurotoxin F light chain protease; Multiplex microsphere protease cleavage assay, flow cytometry; actives 0.22% (n = 360,000); inhibition, % at 10 µM; in the data active = inhibition above about 35%, passing the limit was not always enough; inconclusive = no clear call, values can overlap the other calls; note: plate controls were buffer without enzyme for full effect and enzyme alone for no effect
BoNT A protease – blocks Botulinum neurotoxin A light chain protease; multiplex microsphere protease substrate cleavage, flow cytometry; inhibition, % at 10 µM; actives 0.17% (n = 360,000); AID 588499; note: plate controls were buffer without enzyme for full effect and enzyme alone for no effect
Anthrax LF prot – blocks Bacillus anthracis lethal factor protease; multiplex microsphere protease cleavage assay, LF; P15917; actives 0.12% (n = 360,000); inhibition, % at 10 µM; note: plate controls were buffer without enzyme for full effect and enzyme alone for no effect
* hit, by the source's call; i = inactive; ? = inconclusive; . = no result given. Cut-off read from the data, not from the text of the source, unless noted: active = inhibition above about 30%; inconclusive = no clear call, values can overlap the other calls; inactive = below that.

SMILES | Vc quorum ag | Autofluor counter | BoNT F protease | BoNT A protease | Anthrax LF prot
CC(C)NC(=O)c1cc(-n2cnnc2)ccc1Cl | -1 | 20045* | 6 | 2 | 1
O=C(O)C1CCCCC1C(=O)Nc1ccc(F)cc1F (stereo not drawn) | i | 20999* | 3 | 5 | -3
Cc1cc(NC(=O)CSc2nnc(COc3cccc(C)c3C)n2Cc2ccco2)no1 | 0 | 15465 | 3 | ? | -1
Cc1ccc(OCC(O)CN2CCN(CC(O)COc3ccc(C)cc3)CC2)cc1 (stereo not drawn) | -3 | 17745* | -5 | -3 | 0
COc1ccc(S(=O)(=O)Nc2ccc3c(c2)OCO3)cc1 | i | 5819 | -10 | 1 | -9
Cc1nc(Cl)c2c(n1)NC1=C(O2)C(=O)CCC1 | i | 2170 | -6 | -1 | 0
Cc1ccc(NC(=O)CNc2ccccc2N2CCCC2=O)cc1S(=O)(=O)N1CCCCC1 | i | 3889 | -12 | -1 | -9
CS(=O)(=O)N1CCN(C(=O)c2ccc(Cl)s2)CC1 | 0 | 4306 | 3 | -1 | 3
CC(C)CNC(=O)C1CCN(CC2CCCCC2)CC1 | 0 | 3520 | 15 | 1 | -2
Cc1nn(CC(=O)O)c(C)c1C | i | 21501* | 3 | 2 | -3
CCSc1nnc([C@@H](NC(=O)OC(C)(C)C)C(C)C)o1 | -1 | 3526 | ? | 0 | 7
N#Cc1nc2ccccc2n1OCc1ccccc1 | -5 | 3936 | -13 | -1 | -2
O=C(NC(=S)Nc1ccc(-c2nc3ncccc3o2)cc1)c1ccccc1F | 0 | 4440 | 1 | 0 | 1
Cn1c(N2CCNCC2)nc2ccccc21 | 0 | 19898* | 0 | 0 | 1
CCCn1nc(NC(=O)c2cccs2)c2cc3cccc(C)c3nc21 | i | 6221 | -2 | 1 | 4
COC(=O)CSc1nc(C)c(C(C)=O)cc1C#N | i | 20891* | 4 | ? | 0
COCCNS(=O)(=O)c1ccc(F)c(OC)c1 | 1 | 10708 | -2 | 0 | -3
Cc1nc2c(C(=O)NCCC(C)C)c[nH]n2c(=O)c1Cl | 0 | 2097 | -4 | 0 | -1
CC(=O)N1CCCc2cc(S(=O)(=O)NC(C(=O)NC(C)c3ccccc3)C(C)C)ccc21 (stereo not drawn) | -11 | 16474* | -1 | -1 | 1
O=S(=O)(Nc1ccc(-c2nc3ccccc3o2)cc1)c1ccccc1 | i | 23226* | -7 | ? | -3
COC(=O)C(Cc1cnc[nH]1)NC(=O)C1CCC(=O)N1 (stereo not drawn) | i | 22414* | 3 | ? | -3
Cc1ccc(-c2csc3ncnc(SCC(=O)Nc4nnc(C)s4)c23)cc1 | i | 21425* | 4 | ? | -3
Cc1ccccc1OCCC(=O)OCC(=O)Nc1c(C)nn(-c2ccccc2)c1C | -1 | 5966 | 16 | 6 | 1
CS(=O)(=O)Cc1ccc(C(=O)N2CCN(C(=O)c3cccs3)CC2)cc1 | i | 6639 | -8 | -1 | -4
Cc1ccc(NC2CC(=O)N(c3ccc(N4CCCCC4)cc3)C2=O)cc1 (stereo not drawn) | i | 7540 | -2 | -1 | -1
SMILES | Vc quorum ag | Autofluor counter | BoNT F protease | BoNT A protease | Anthrax LF prot
CSc1nc2nccc(/C=C\c3ccccc3)n2n1 | 8 | 21761* | 2 | ? | -1
COc1ccc(C(C)(C)C)cc1NC(=O)c1ccoc1C | i | 21536* | -1 | 1 | -9
Cc1ccc(S(=O)(=O)N2CCOC23CCN(C(=O)C(=O)NCc2ccccc2)CC3)cc1 | -3 | ? | ? | 3 | -4
CCOC(=O)Cc1csc(NC(=O)c2csc(C)c2)n1 | -1 | 20408* | -1 | -1 | 1
CC(Sc1nnc(C2CC2)n1C1CC1)C(=O)c1ccc(F)cc1 (stereo not drawn) | 0 | . | . | . | .
CSc1ccccc1C(=O)Nc1ccccc1C | 0 | 2431 | -3 | 0 | 2
COc1ccc2cc(C(c3nnnn3C(C)(C)C)N3CCSCC3)c(=O)[nH]c2c1 (stereo not drawn) | -1 | 12957 | -12 | 1 | -4
COc1ccccc1C(=O)NC(=O)COC(=O)Cn1cnc2c1c(=O)n(C)c(=O)n2C | -1 | ? | ? | ? | ?
COc1ccc(S(=O)(=O)N2CCCCC2)cc1NC(=O)CCC(=O)N1CCC(c2ccccc2)=N1 | i | 3930 | -1 | 0 | 3
COc1ccc(-n2nnnc2S(=O)(=O)Cc2ccc(C(=O)O)cc2)cc1 | i | 17765* | 3 | 6 | -11
Cn1c(SCc2cccc3ccccc23)nnc1-c1ccco1 | -13 | 2599 | -4 | 0 | 1
O=C1/C(=C/c2cccs2)N=C(c2cccs2)N1Nc1ccccc1 | 11 | 3520 | 0 | 11 | 13
CCOc1ncccc1C(=O)NCC(c1ccccc1)N(C)C (stereo not drawn) | 0 | 5244 | 3 | 2 | -1
O=C1C2C3C=CC(C3)C2C(=O)N1CN(Cc1ccccc1)CN1C(=O)C2C3C=CC(C3)C2C1=O (stereo not drawn) | i | 16805* | -2 | -1 | -1
O=C(Nc1cccc(Cl)c1)Nc1nccs1 | -3 | 16192* | 12 | ? | -24
O=C(Nc1nccs1)[C@@H]1CCCN1C(=O)c1cccs1 | 0 | 4684 | 2 | 0 | -2
Cc1ccc2nc(SCC(=O)Nc3cc(C)on3)nc(=O)n2c1 | -1 | 5974 | 20 | 1 | -5
COc1ccc(S(=O)(=O)NCc2cccnc2)cc1OC | i | 3965 | -6 | 2 | -1
CC(=O)N1CCc2cc(S(=O)(=O)NC(C)c3ccccc3)ccc21 (stereo not drawn) | i | 5558 | 2 | 0 | 2
O=C(Cc1nc(=O)c2ccccc2s1)Nc1ccccc1 | 16 | 16611* | 11 | 10 | -11
Cc1ccc(-n2ncc3c(N4CCC(C(N)=O)CC4)ncnc32)c(C)c1 | i | 23419* | 0 | 0 | 2
CC(=O)N(c1nnc(-c2cccc(C)c2)s1)C1CCCC1 | i | 3110 | ? | 0 | 2
COc1ccc(S(=O)(=O)Nc2cccc3c2O[C@H](CN(C)C(=O)Nc2ccc(C(F)(F)F)cc2)[C@@H](C)CN([C@H](C)CO)C3=O)cc1 | 0 | 3578 | -4 | 0 | -2
O=C(Nc1ccc2c(c1)CCC2)c1cnccn1 | -1 | 20322* | 1 | 2 | -2
CCc1nc(C)ccc1OCC(=O)NCCCN(C)C | -1 | 22619* | -2 | -2 | -1
C=CCn1cc(C(=O)NCCCOCC)c(=O)c2cc(S(=O)(=O)N(CC)CC)ccc21 | i | 23558* | 2 | 0 | 0
Cc1ccc(C(=O)COc2nc(C)cc(C)c2C#N)cc1 | 1 | 22443* | -3 | -1 | 0
O=C(CCCCCn1c(=S)[nH]c2ccccc2c1=O)NCc1ccc2c(c1)OCO2 | 0 | 23096* | -4 | -3 | -2
CC(=O)c1ccc(NS(=O)(=O)c2ccc(N)cc2)cc1 | 0 | 2094 | -3 | -1 | 0
